In PubChem BioAssay AID900 (National Center for Advancing Translational Sciences (NCATS), 2007):
Values joined by “and” are separate entries in the source; they are usually repeats but may differ in a detail not shown here. Equal values may be shown once. The campaign covered roughly 75,000 compounds. About 20 (0.03%) were called active. Roughly 1% stayed inconclusive and do not appear here. Calls follow the shape of the dose curve; as a rule, active = well fitted inhibition curve with a large enough effect; inconclusive = small, poorly fitted or top-dose-only effect; inactive = flat fitted curve, though single readings scatter. The list is a sample of the results.

Biological target: Caspase-1 (Homo sapiens) (UniProt P29466)
Assay: qHTS Assay for Allosteric/Competitive Inhibitors of Caspase-1;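 also: plate controls were vehicle for no effect and no substrate for full effect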
Conditions: Caspase-1 enzyme, Ac-WEHD-AFC fluorogenic rate; series mostly up to 57.5 µM
Excerpt: NIH Molecular Libraries Screening Centers Network [MLSCN]
NIH Chemical Genomics Center [NCGC]
PI Name: Dr. James Wells,
Dr. Enrique Perez-Paya, Dr.Janice Williams, Dr. Dennis Wolan, a person
The caspases (Cysteine Aspartyl Protease) comprise a related family of 14 dimeric proteases that are critical mediators of apoptosis (programmed cell death) and inflammation. The caspases represent an important class of drug targets for stroke, ischemia, cancer and inflammatory diseases. […] One goal of this project was to identify compounds that act as allosteric inhibitors via stabilizing the procaspase form of the enzyme. Previous work in Well's laboratory has shown that such allosteric inhibitors can be identified and these act by binding at the dimer interface of enzyme (Hardy, Lam et al., 2004).
The biochemical assay was configured using purified caspase 1 at a high enzyme concentration to promote formation of the homodimers and thus facilitate the identification of allosteric inhibitors. The overall goal was to identify reversible inhibitors with better drug-like properties than the currently available set of aspartyl-containing peptidomimetics that covalently bind the active site. Caspase 1 was assayed using the profluorescent substrate Ac-WEHD-AFC. After initiation of the assay with substrate the plates were rapidly read using an automated robotic system (Kalypsys, Inc.) to maintain consistent timing. A kinetic mode of detection was used where the initial rate was collected (estimated final product formation was ~10%). Compounds were screened as a concentration-titration series that ranged from 57 uM to 0.7 nM. Below is the protocol used for caspase 1.
NCGC Assay Protocol Summary:
Caspase 1 was prepared in buffer (50 mM HEPES pH 7.5, 50 mM KCl, 200 mM NaCl, 10 mM DTT, 0.1% CHAPS) at a concentration of 66.6 nM and 3 uL was dispensed to all wells using black solid Kalypsys 1536-well plates. 20 nL of DMSO containing compounds was added using a pin-tool (Kalypsys Inc.) to columns 5-48. Then 20 nL of DMSO solution from a control plate was added to columns 1-4. Controls were: Column 1, 16 point titration with each concentration in duplicate (1:1 dilutions in DMSO; final starting concentration was 57 uM) of the caspase 1 inhibitor Ac-WEHD-CHO (Alexis Biochemicals); Column 2, a 16 point titration with each concentration in duplicate of the free AFC fluorophore prepared in DMSO (Alexis Biochemicals), final starting was 40 uM; Column 3 neutral (DMSO only) control; Column 4: DMSO alone, to serve as a negative control (no substrate was added). Then 1 uL of 20 uM the substrate Ac-WEHD-AFC (Alexis Biochemicals) prepared in the same buffer was dispensed to all wells except columns 2 and 4 and the plates were immediately transferred (< 1 min) to the Viewlux. The plates were then exposed using 405 nm excitation/520 nm emission filters for 4 sec and read at 20 sec intervals for 3 min. Final enzyme concentration was 50 nM and the final substrate concentration was 5 uM.
Concentration-response curves were fitted to the data calculated from slope of the linear regression of fluorescent intensity versus time (the rate). The concentration-effect curves were then classified based on curve quality (r2), response magnitude and degree of measured activity. […] Inconclusive compounds had appreciable concentration-dependent effects on both the measured rate and the interpolated basal fluorescence intensity at the start of the reaction but where the basal fluorescent intensity was marginal (e.g. < 10-fold). Inconclusive compounds also encompass highly fluorescent compounds (>100-fold increases in fluorescent intensities values relative to controls) where artificial concentration-dependent decreases in the rate occurred at high compound concentrations due to fluorescent interferences.
Keywords: Caspase 1, proteases, profluorescent, MLSMR, MLSCN, NIH Roadmap, qHTS, NCGC

Activity change, negative = inhibition, inactive:
CC(C)N(CCNC(=O)c1ccc(-n2c(=O)c(=O)[nH]c3ccccc32)cc1)C(C)C, Cc1ccccc1CSCC(=O)NC(=O)NC(C)(C)C, O=C(O)CCC(=O)NCc1ccc2[nH]c3c(c2c1)CCCC3, CCn1ncc(C2=NOC(C(=O)Nc3ccccc3C(=O)OC)C2)c1C (stereo not drawn), CO[C@H]1COC(=O)[C@@H](C)NC(=O)C/C=C\[C@@H](C)[C@H](OC)COC(=O)C/C=C\[C@@H]1C 1.2% [at 11.5 µM], CO/N=C\[C@@H](C)[C@H](OCc1ccccc1)C(C)C 1.85% [at 11.5 µM], CC(=O)OCC(=O)C1CCC2C3CCC4=CC(=O)CC[C@@]4(C)C3CC[C@]12C (stereo partly drawn), CC(C)[C@@H](OCc1ccccc1)[C@H](C)/C=N\OC[C@@H](C)[C@H](OCc1ccccc1)C(C)C -1.54% [at 11.5 µM], COC(=O)CC1C(C)(C)C(OC(C)=O)C2CC3=C4CC(=O)OC(c5ccoc5)[C@]4(C)CCC3[C@@]1(C)C2=O (stereo partly drawn), O=C(CSc1nc2ccccc2[nH]1)c1cccs1, CC(=O)Oc1c2c(c3c(c1CC=C(C)C)O[C@@]14C(=CC5CC1C(C)(C)OC4(C/C=C(\C)C(=O)O)C5=O)C3=O)OC(C)(CCC=C(C)C)C=C2 (stereo partly drawn), Cc1cc(C)cc(C#CC2C=CC(Oc3ccc(C4CCCC4)cc3)C(CO)O2)c1 (stereo not drawn) -0.183% [at 11.5 µM], Cc1sc2c(c1C)c(=O)n(-c1ccccc1)c1nncn21, CC(C)CN1CCc2nc(-c3ccccc3)c3c(c2C1)COC(C)C3 (stereo not drawn) -0.646% [at 11.5 µM], C=CCOC(=O)C(C(C)=O)C(NC(=O)OC)c1ccccc1 (stereo not drawn) -2.17% [at 11.5 µM], COc1c(C(C)C)oc2cc3oc(=O)ccc3cc12, Cc1oc(C)c(C(=O)NCCCC(=O)O)c1C(=O)NCCCC(=O)O, CC(CCC(=O)O)C1CCC2C3C(O)C[C@@H]4CC(O)CC[C@@]4(C)C3CC[C@@]12C (stereo partly drawn), CN(C)CCc1c[nH]c2ccc(Cn3cncn3)cc12, Nc1ncn(C2OC(CO)C(O)C2O)c(=O)n1 (stereo not drawn), Cc1occc1C(=O)Nc1nnc(C2CCCCC2)s1, Oc1ccc2c(c1)OCC1c3cc4c(cc3OC21)OCO4 (stereo not drawn), C#CCC(C(=O)OC)(C(=O)OC)C(C[N+](=O)[O-])c1ccccc1 (stereo not drawn) -0.949% [at 11.5 µM], O=C(c1cccs1)N1CCN(Cc2ccc3c(c2)OCO3)CC1, C=C[C@](C)(O)CCC1C(=C)CCC2[C@@](C)(CO)CCC[C@@]12C (stereo partly drawn), C=C1C([C@@]2(C)C(OC(C)=O)CC(=O)O[C@@](C)(COC(C)=O)C2CC(=O)OC)C(OC=O)C(OC(=O)C(O)C(C)CC)[C@]2(C)C(c3ccoc3)CC(=O)C12O (stereo partly drawn), CSc1ccc(Cl)c(C(=O)OCC(=O)N2CC(C)OC(C)C2)c1 (stereo not drawn), CC(C)(C)c1ccc(OC2C=CC(C#Cc3ccccc3)OC2CO)cc1 (stereo not drawn) -6.01% [at 11.5 µM], COc1cccc([C@H]2Oc3ccc(OC)cc3/C(=N\OCC[C@@H]3C=C[C@H](OC(C)=O)[C@H](COC(C)=O)O3)[C@@H]2O)c1 -0.817% [at 11.5 µM], CC(=O)OCCC(C)C, CCCNC(=O)OC[C@@H]1O[C@H](c2ccccc2)C=C[C@@H]1Oc1ccc(OC)cc1 -0.962% [at 11.5 µM], CO[C@H]1COC(=O)C/C=C\[C@H](C)COC(=O)[C@@H](OCc2ccccc2)/C=C\[C@@H]1C -1.1% [at 11.5 µM], C=CCNC(=O)CCCC(=O)NCC=C, Oc1cc(O)c2c(c1)OC(c1ccc(O)c(O)c1)C(O)C2 (stereo not drawn), Cn1c(=O)n2n(c1=O)[C@H]1[C@H](O)[C@H]3O[C@H]3C(=O)[C@H]1CC2 1.82% [at 11.5 µM], N#Cc1c(/N=C/N2CCCC2)oc(-c2ccccc2)c1-c1ccccc1, O=C(c1ccc(-n2cnnn2)cc1)N1CCN(C(c2ccccc2)c2ccccc2)CC1, CC(C)CO/N=C1/C[C@@H](O)[C@@H](O)[C@@H]2[C@@H]3C(=O)N(C[C@@H]4CCCO4)C(=O)[C@H]3CC[C@@H]12 -2.12% [at 11.5 µM], COC(=O)c1ccc(C(NC(=O)OCc2ccccc2)/C(C)=C/[C@@H](C)C(=O)NCc2cc(C)on2)cc1 (stereo partly drawn), COC(=O)[C@@H]1C[C@@]2(O)[C@H](O)[C@H](O)[C@H](O)C[C@H]2N1Cc1ccc(C)s1, OC(CCl)CCl, CCCn1c(-c2ccc(F)cc2)nc2c(NC3CCN(Cc4ccccc4)C3)nc(C)nc21 (stereo not drawn), CO[C@@H]1COC(=O)C/C=C\[C@H](C)[C@@H](NS(=O)(=O)c2ccc(C)cc2)COC(=O)C/C=C\[C@@H]1C 2.78% [at 11.5 µM] and -1.73% [at 11.5 µM], COC(=O)C1=C(N)Oc2cc(C)oc(=O)c2C1c1cccnc1 (stereo not drawn), COC(=O)C(C(=O)OC)[C@@H]1CCCC(=O)C1 -6.21% [at 11.5 µM], CO[C@H]1COC(=O)CCC[C@@H](C)[C@H](OC)COC(=O)[C@@H](C)NC(=O)C/C=C\[C@@H]1C -4.01% [at 11.5 µM], CC(C)C(NC(=O)OCc1ccccc1)C(=O)OCC(=O)N1C(C)CCCC1C (stereo not drawn), Cc1c(O)cc(O)c2c(=O)c(-c3ccc(O)cc3)coc12, C/C(CCN1CCCCc2nc(C)c(C)cc21)=N\O[C@@H](C)c1cn([C@@H]2COC[C@@H]2O)nn1 -3.82% [at 11.5 µM], Cc1cc(NC(=O)COn2nnc3ccccc32)no1, CCC1=C(OC(=O)N(CC)CC)N2C(=O)OC(=NCCc3c[nH]c4ccccc34)[C@]2(C)[C@H]2C1=CC[C@H]1C(=O)N(CC)C(=O)[C@H]12, C/C(CCN1CCc2nc(-c3ccccc3)c(-c3ccccc3)cc2C1)=N\O[C@@H](C)c1cn([C@@H]2COC[C@@H]2O)nn1 -2.17% [at 11.5 µM], CCCN1Cc2cccc(C(=O)NCc3ccccc3)c2C1=O, COC(=O)C1=C(C)N(Cc2ccccc2)C2=C3C(=O)N(c4ccccc4)C(=O)C3[C@@](O)(C(=O)OC)C(=O)N2C1c1ccccc1 (stereo partly drawn) 2.38% [at 11.5 µM], CCS(=O)(=O)N(C)[C@@H]1c2cc(C#N)ccc2OC(C)(C)[C@H]1O, CC(C)C(N)C(=O)OCCOCn1cnc2c(=O)[nH]c(N)nc21 (stereo not drawn), CN(CCOc1ccc(CC2SC(=O)NC2=O)cc1)c1ccccn1 (stereo not drawn), CC(C)C(=O)Nc1cccc(C(=O)Nc2ccc3c(c2)OCO3)c1, O=C(O)C(O)[C@@](O)(Cc1ccc(O)cc1)C(=O)O (stereo partly drawn), CCOC(=O)C1C(=O)C=C(c2ccc(OC)cc2)CC1c1ccco1 (stereo not drawn), COc1ccc(/C=C/NC(=O)Cc2ccc(OC)c(OC)c2)cc1 -0.944% [at 11.5 µM] and -1% [at 11.5 µM], C=CC(=O)c1ccc2ccccc2c1, CC1(C)OC2CO[C@]3(COS(N)(=O)=O)OC(C)(C)OC3C2O1 (stereo partly drawn), O=C(c1cnccn1)N1CCC2(CCCN(Cc3ccccc3)C2)CC1, CCN1CCCC1CNC(=O)Cn1cnc2ccc(S(=O)(=O)N3CCC(C)CC3)cc2c1=O (stereo not drawn), CCCCNc1nc(C)nc2c1nc(-c1ccccc1)n2CCCCN(CC)CC, CC1OC(OCC2OC(Oc3c(-c4ccc(O)c(O)c4)oc4cc(O)cc(O)c4c3=O)C(O)C(O)C2O)[C@@H](O)C(O)C1O (stereo partly drawn), COc1ccc(CCC(=O)c2c(O)cc(OC3OC(CO)C(O)C(O)C3O[C@@H]3OC(C)C(O)C(O)C3O)cc2O)cc1O (stereo partly drawn), CC(=O)OCC1OC(C#CCCCc2ccccc2)C=CC1OC(C)=O (stereo not drawn) -0.276% [at 11.5 µM] and -3.22% [at 11.5 µM], CN(C)CCCCNC(=O)c1ccc(Cc2nc3ccccc3[nH]2)cc1, COC(=O)c1ccc(C23CC4(C2)[C@H](CN(Cc2cccnc2)[C@@H]4c2ccccc2)C3c2ccc(Cl)nc2)cc1 (stereo partly drawn), CN(C)/C=N/c1cc(=O)n(C)c(=O)n1CC1CC1, CS(=O)(=O)N(CC(=O)NCc1ccco1)c1ccc2c(c1)OCO2, CO[C@H]1COC(=O)[C@H](Cc2ccccc2)NC(=O)C/C=C\[C@@H](C)[C@H](OC)COC(=O)C/C=C\[C@@H]1C -1.56% [at 11.5 µM], O=C1NS(=O)(=O)c2ccccc21, CC1(C)C=CC(=O)[C@]2(C)C1CC(=O)[C@]1(C)C2CC[C@@]2(C)C(c3ccoc3)OC(=O)C3OC321 (stereo partly drawn), CC(=O)OCC(=O)[C@@]1(O)CCC2C3CCC4=CC(=O)CC[C@]4(C)C3C(=O)C[C@]21C (stereo partly drawn), COC1[C@H](OC(N)=O)C(O)[C@H](Oc2ccc3c(O)c(NC(=O)c4ccc(O)c(CC=C(C)C)c4)c(=O)oc3c2C)OC1(C)C (stereo partly drawn), CC(CCO)Nc1nc2c([nH]1)c(=O)n(C)c(=O)n2C (stereo not drawn), C=CCN(c1ccc(C(N)=O)cc1)S(C)(=O)=O, CCCCNc1nc2c(c(=O)[nH]c(=O)n2C)n1CCOc1ccccc1, CCCc1nc2c(C)cc(-c3nc4ccccc4n3C)cc2n1Cc1ccc(-c2ccccc2C(=O)O)cc1, CCc1c(C)sc(NC(=O)OC)c1C(=O)N1CCOCC1
